Values joined by “and” are separate entries in the source; they are usually repeats but may differ in a detail not shown here. Equal values may be shown once. Hit rate of the full screen: of about 5,500 compounds, about 2,000 (36%) were called active. About 18% were inconclusive and are not listed. Rule as the data show it: active = normalized growth mostly below about 0.91 (no sharp cut-off); inconclusive = no clear call, values can overlap the other calls; inactive = mostly above about 0.92. Some of the results follow.
Assay: chemical genetic growth profiling, strain panel (AID 1159580);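 also: tested at 20 µM; growth read once vehicle control cultures reached saturation at 30 °C; 1 = growth at the plate median or of vehicle wells; lower values mean less growth of the strain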
Conditions: S. cerevisiae deletion strains, growth OD

Measured: normalized growth

CC(=O)OC1CCC2(C)C(=CC=C3C2CCC2(C)C3CCC2C(C)/C=C/C(C)C(C)C)C1(C)C (configuration not stated)
inactive: locus YAL021C, strain ccr4, active compounds read low 0.994 | locus YAL026C, strain drs2, active compounds read low 1.02 | locus YAL030W, strain snc1, active compounds read low 1.02 | locus YBL061C, strain skt5, active compounds read low 1.02 | locus YBR009C, strain hhf1, active compounds read low 1.01 | locus YBR021W, strain FUR4, active compounds read low 1.02 | locus YBR023C, strain chs3, active compounds read low 1.03 | locus YBR171W, strain sec66, active compounds read low 1.04 | locus YBR229C, strain ROT2, active compounds read low 1.01 | locus YBR231C, strain swc5, active compounds read low 1.04 | locus YBR279W, strain paf1, active compounds read low 1.02 | locus YCL011C, strain gbp2, active compounds read low 1.03 | locus YCL016C, strain dcc1, active compounds read low 1.01 | locus YCL029C, strain bik1, active compounds read low 1.01 | locus YCL069W, strain vba3, active compounds read low 1.02 | locus YCR088W, strain abp1, active compounds read low 1.03 | locus YDL005C, strain med2, active compounds read low 1.04 | locus YDL035C, strain GPR1, active compounds read low 1.03 | locus YDL040C, strain nat1, active compounds read low 1.02 | locus YDL074C, strain BRE1, active compounds read low 1.06 | locus YDL101C, strain DUN1, active compounds read low 1.02 | locus YDL185W, strain tfp1, active compounds read low 0.993 | locus YDL192W, strain arf1, active compounds read low 1 | locus YDR001C, strain nth1, active compounds read low 1.03 | locus YDR069C, strain doa4, active compounds read low 1.02 | locus YDR101C, strain arx1, active compounds read low 0.974 | locus YDR137W, strain rgp1, active compounds read low 1.03 | locus YDR159W, strain sac3, active compounds read low 1.04 | locus YDR162C, strain NBP2, active compounds read low 0.995 | locus YDR195W, strain ref2 1.05 | locus YDR297W, strain sur2, active compounds read low 1.02 | locus YDR318W, strain mcm21, active compounds read low 1 | locus YDR334W, strain swr1, active compounds read low 1.03 | locus YDR335W, strain msn5, active compounds read low 1.02 | locus YDR388W, active compounds read low 1.02 | locus YDR392W, strain spt3, active compounds read low 0.992 | locus YDR502C, strain sam2, active compounds read low 0.989 | locus YEL003W, strain gim4, active compounds read low 1.03 | locus YEL037C, strain rad23, active compounds read low 1.02 | locus YEL061C, strain CIN8 (second series), active compounds read low 1.04 | locus YEL061C, strain CIN8, active compounds read low 1.01 | locus YER015W, strain faa2, active compounds read low 1.03 | locus YER016W, strain bim1, active compounds read low 1.02 | locus YER110C, active compounds read low 1.01 | locus YER111C, strain swi4, active compounds read low 1.02 | locus YER155C, strain BEM2 (second series), active compounds read low 1.05 | locus YER155C, strain BEM2, active compounds read low 0.998 | locus YER167W, strain BCK2, active compounds read low 1.04 | locus YFR010W, strain ubp6, active compounds read low 1.04 | locus YGL078C, strain dbp3, active compounds read low 0.987 | locus YGL086W, strain mad1, active compounds read low 0.994 | locus YGL167C, strain pmr1, active compounds read low 1.02 | locus YGL173C, strain kem1, active compounds read low 1.03 | locus YGL227W, strain vid30, active compounds read low 1.03 | locus YGL240W, strain doc1, active compounds read low 1 | locus YGL248W, strain PDE1, active compounds read low 1.01 | locus YGL253W, strain hxk2, active compounds read low 1.03 | locus YGR078C, strain PAC10, active compounds read low 1.04 | locus YGR135W, strain pre9, active compounds read low 0.996 | locus YGR252W, strain gcn5, active compounds read low 1.03 | locus YHR013C, strain ard1, active compounds read low 1.03 | locus YHR027C, strain rpn1, active compounds read low 1.04 | locus YHR030C, strain SLT2, active compounds read low 1.01 and 0.996 | locus YHR079C, strain IRE1 (second series), active compounds read low 0.998 | locus YHR079C, strain IRE1, active compounds read low 1.03 | locus YHR094C, strain hxt1, active compounds read low 0.991 | locus YHR129C, strain ARP1, active compounds read low 1.03 | locus YHR142W, strain chs7, active compounds read low 1.05 | locus YHR200W, strain rpn10, active compounds read low 0.986 | locus YIL066C, strain RNR3, active compounds read low 1.03 | locus YIL073C, strain SPO22, active compounds read low 1.03 | locus YIL125W, strain kgd1, active compounds read low 1 | locus YIR030C, strain dcg1, active compounds read low 1 | locus YJL092W, strain hpr5, active compounds read low 1.03 | locus YJL095W, strain BCK1 (second series), active compounds read low 1.02 | locus YJL095W, strain BCK1, active compounds read low 1.03 and 0.996 | locus YJL115W, strain asf1, active compounds read low 1.03 | locus YJL129C, strain trk1, active compounds read low 1.05 | locus YJL134W, strain LCB3, active compounds read low 1.01 | locus YJL154C, strain vps35, active compounds read low 1.03 | locus YJL164C, strain tpk1, active compounds read low 1.01 | locus YJL166W, strain qcr8, active compounds read low 1.02 | locus YJL168C, strain set2, active compounds read low 1 | locus YJL187C, strain SWE1 (second series), active compounds read low 1.03 | locus YJL187C, strain SWE1, active compounds read low 1.04 | locus YJR043C, strain POL32, active compounds read low 1.03 | locus YJR066W, strain TOR1, active compounds read low 0.936 | locus YKL009W, strain mrt4, active compounds read low 1.01 | locus YKL068W, active compounds read low 1.01 | locus YKL085W, strain MDH1 (second series), active compounds read low 1 | locus YKL085W, strain MDH1, active compounds read low 1 | locus YKL160W, strain elf1, active compounds read low 0.997 | locus YKR001C, strain vps1, active compounds read low 0.988 | locus YKR026C, strain gcn3, active compounds read low 1.03 | locus YKR091W, strain srl3, active compounds read low 1.03 | locus YLL001W, strain dnm1, active compounds read low 1.01 | locus YLL026W, active compounds read low 1.02 | locus YLL041C, strain sdh2, active compounds read low 1.02 | locus YLR027C, strain aat2, active compounds read low 1 | locus YLR039C, strain RIC1, active compounds read low 1.04 | locus YLR058C, strain SHM2, active compounds read low 1.01 | locus YLR102C, strain apc9, active compounds read low 0.988 | locus YLR113W, strain HOG1, active compounds read low 0.995 | locus YLR221C, strain rsa3, active compounds read low 1.02 | locus YLR258W, strain gsy2, active compounds read low 1 | locus YLR262C, strain YPT6 (second series), active compounds read low 1.01 | locus YLR262C, strain YPT6, active compounds read low 1.07 | locus YLR268W, strain sec22, active compounds read low 0.998 | locus YLR320W, strain mms22, active compounds read low 1.03 | locus YLR330W, strain CHS5, active compounds read low 1.02 | locus YLR342W, strain FKS1 (second series), active compounds read low 1.12 | locus YLR342W, strain FKS1, active compounds read low 1.02 | locus YLR357W, strain rsc2, active compounds read low 1.06 | locus YLR370C, strain arc18, active compounds read low 1.06 | locus YLR371W, strain rom2, active compounds read low 1.01 | locus YLR384C, strain iki3, active compounds read low 1.03 | locus YLR418C, strain cdc73, active compounds read low 1.02 | locus YML016C, strain PPZ1, active compounds read low 1 | locus YML032C, strain rad52, active compounds read low 1 | locus YML120C, strain ndi1, active compounds read low 1.02 | locus YML124C, strain tub3, active compounds read low 0.987 | locus YMR058W, strain fet3, active compounds read low 1.05 | locus YMR078C, strain ctf18, active compounds read low 0.998 | locus YMR125W, strain sto1, active compounds read low 1.03 | locus YMR129W, active compounds read low 1.03 | locus YMR205C, strain PFK2, active compounds read low 1.02 | locus YMR223W, strain ubp8, active compounds read low 1 | locus YMR231W, strain pep5, active compounds read low 1.02 | locus YMR263W, strain SAP30, active compounds read low 1.03 | locus YMR307W, strain GAS1, active compounds read low 1 | locus YNL067W, strain RPL9B, active compounds read low 1.04 | locus YNL071W, strain lat1, active compounds read low 1.03 | locus YNL183C, strain NPR1, active compounds read low 0.965 | locus YNL209W, strain ssb2, active compounds read low 1.01 | locus YNL233W, strain BNI4, active compounds read low 1.03 | locus YNL248C, strain rpa49, active compounds read low 0.965 | locus YNL250W, strain rad50, active compounds read low 0.99 | locus YNL271C, strain bni1, active compounds read low 1 | locus YNL298W, strain CLA4, active compounds read low 0.979 | locus YNL307C, strain MCK1, active compounds read low 1.02 | locus YNL322C, strain KRE1 (second series), active compounds read low 1.02 | locus YNL322C, strain KRE1, active compounds read low 1.02 | locus YNR049C, strain mso1, active compounds read low 1.02 | locus YNR052C, strain pop2, active compounds read low 1.01 | locus YOL012C, strain htz1 1.7 | locus YOL147C, strain pex11, active compounds read low 1 | locus YOR001W, strain rrp6, active compounds read low 1.04 | locus YOR061W, strain CKA2, active compounds read low 1 | locus YOR069W, strain VPS5, active compounds read low 1.01 | locus YOR070C, strain gyp1, active compounds read low 1.02 | locus YOR080W, strain dia2, active compounds read low 1.02 | locus YOR083W, strain WHI5, active compounds read low 0.998 | locus YOR106W, strain vam3, active compounds read low 1.02 | locus YOR136W, strain idh2, active compounds read low 0.987 | locus YOR144C, strain elg1, active compounds read low 0.988 | locus YOR184W, strain ser1, active compounds read low 0.983 | locus YOR231W, strain MKK1, active compounds read low 1.04 | locus YOR265W, strain rbl2, active compounds read low 1.01 | locus YOR270C, strain vph1, active compounds read low 1.03 | locus YOR290C, strain snf2, active compounds read low 0.993 | locus YOR316C, strain cot1, active compounds read low 0.989 | locus YPL051W, strain arl3, active compounds read low 1.02 | locus YPL055C, strain LGE1, active compounds read low 1.07 | locus YPL078C, strain atp4, active compounds read low 0.999 | locus YPL106C, strain sse1, active compounds read low 1.05 | locus YPL240C, strain hsp82, active compounds read low 1.03 | locus YPL256C, strain CLN2, active compounds read low 1.04 | locus YPR119W, strain clb2, active compounds read low 1 | locus YPR141C, strain kar3, active compounds read low 0.982 | locus YPR163C, strain tif3, active compounds read low 0.978 | locus YPR167C, strain met16, active compounds read low 1.01 | strain wtn01, active compounds read low 0.984

Reference: PubChem BioAssay AID1159580 (chemical genetic matrix, 2015)
